From PubChem
Hits are enriched below; roughly 2.2% of the tested compounds scored in any of these assays.
Ba/F3 V617F tox: reduced viability of JAK2V617F-dependent Ba/F3 cells, primary screen, JAK2V617F inhibitor project, cell-based, Ba/F3 EpoR-JAK2V617F, luminescence. inhibition, % at 5.6 µM. AID 1446, 2008. ATP luminescence. actives 1.1% (n = 220,000);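 active = inhibition above the campaign mean plus 3 SD over all tested compounds, cut at about 24% in these data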;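 also: cytokine-independent growth of Ba/F3 cells driven by EpoR plus mutant JAK2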
aSyn UTR inh: MLPCN primary screen, SNCA 5' untranslated region | actives 0.82% (n = 300,000) | inhibition, % (tested at 7.5 µM) | alpha-synuclein 5'UTR reporter, inhibitor activity; in the data active = inhibition above about 60%;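 also: H4 neuroglioblastoma cells stably carrying SNCA 5'UTR luciferase fusion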
APP transl inh: inhibitors of APP translation via 5'UTR reporter, primary screen, APP 5'UTR luciferase, SH-SY5Y cells. inhibition, % at 2 µM. SH-SY5Y APP 5'UTR-luciferase reporter, luminescence. actives 0.82% (n = 190,000);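 active = inhibition above a set limit, derived from the sample mean plus 3 SD, cut at about 45% in these data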
BaF3 tox: parental Ba/F3 cell viability inhibition, counter-screen for JAK2V617F inhibitor project, murine pro-B, CellTiter-Glo luminescence | CellTiter-Glo ATP luminescence | inhibition, % at 5.6 µM | actives 1.1% (n = 220,000) | AID 1486, 2009;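 active = inhibition above a per-campaign cutoff, the mean inhibition of all tested compounds plus 3 SD, cut at about 27% in these data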
IEC-6 tox: cytotoxicity in IEC-6 intestinal epithelial cells, primary screen, cytotoxicity control for KLF5 inhibitor project, cell-based, luminescence; actives 0.78% (n = 290,000); IEC-6 cytotoxicity, luminescence viability; inhibition, % at 5 µM; in the data active = inhibition above about 22%
KLF5 inhibitor: KLF5 expression inhibitors, primary screen, DLD-1 cells, luminescence | DLD-1 KLF5 promoter-luciferase reporter | inhibition, % at 5 µM | actives 0.23% (n = 290,000);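 active = inhibition above a per-plate limit of that plate's mean compound inhibition plus 3 SD, cut at about 60% in these data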;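 also: higher means less KLF5 promoter-driven luciferase light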
BaF3 tox 2: parental Ba/F3 cell viability inhibition, counter-screen for JAK2V617F inhibitor project, murine pro-B, CellTiter-Glo luminescence | actives 31% (n = 580) | cells kept alive by added IL-3 | inhibition, % at 5.6 µM | AID 1520, 2009 | shares compounds with Ba/F3 V617F tox;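 active = cell growth inhibition above the hit limit set in the earlier mutant JAK2 cell screen, cut at about 27% in these data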
JAK2V617F conf: viability loss in Ba/F3 EpoR-JAK2V617F cells, confirmation, JAK2V617F inhibitor project, cell-based, luminescence, triplicate. shares compounds with Ba/F3 V617F tox. CellTiter-Glo luminescence. inhibition, % at 5.6 µM. actives 66% (n = 580). AID 1521, 2009;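 active = mean inhibition above the hit cutoff derived in the earlier primary screen, cut at about 25% in these data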;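 also: higher means lower luminescence from reduced cell ATP and viability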
Large screens that a line does not name were inactive (follow-up assays come after a bar, where shown).

C/C(=N\NC(=O)CCCNc1ccccc1)c1ccncc1	none
Cc1cc(NC(=O)COC(=O)C2CC(=O)N(c3cccc(Cl)c3)C2)no1 (stereo unspecified)	none (no result: Ba/F3 V617F tox, APP transl inh, BaF3 tox)
Nc1ccccc1Nc1cccc(C(F)(F)F)c1	Ba/F3 V617F tox 41.9 | BaF3 tox 2 40.4 | JAK2V617F conf 92.8
O=S1(=O)C=C(Sc2nnc(-c3ccccc3)o2)c2ccccc21	Ba/F3 V617F tox 34.5, APP transl inh 95.8 | BaF3 tox 2 94.0 | JAK2V617F conf 98.4
O=[N+]([O-])c1cc(S(=O)(=O)NCCN2CCOCC2)ccc1Sc1nnnn1-c1ccccc1	Ba/F3 V617F tox 45.8 | BaF3 tox 2 26.9 | JAK2V617F conf 95.8
COc1ccc(CNC(=O)CN(Cc2ccco2)C(=O)CCC(=O)Nc2ccccn2)cc1	none (no result: Ba/F3 V617F tox, APP transl inh, BaF3 tox)
CCN(CC)S(=O)(=O)c1ccc(S(=O)(=O)NCC2CCCO2)cc1 (stereo unspecified)	none (no result: Ba/F3 V617F tox, APP transl inh, BaF3 tox)
Cc1ccc(NC2=C/C(=N/S(=O)(=O)c3cccs3)c3ccccc3C2=O)cc1C	none
COC(=O)CCN(C(=O)C1C2CC3CC(C2)CC1C3)c1ccccn1 (stereo unspecified)	Ba/F3 V617F tox 49.4 | BaF3 tox 2 inactive | JAK2V617F conf inactive
O=C(c1ccco1)N(Cc1cc2ccccc2[nH]c1=O)CC1CCCO1 (stereo unspecified)	Ba/F3 V617F tox 69 | BaF3 tox 2 inactive | JAK2V617F conf inactive
COc1ccc(OC)c(NC(=O)c2nnn(Cc3ccccc3C)c2N)c1	Ba/F3 V617F tox 23.6 | BaF3 tox 2 37.4 | JAK2V617F conf 30.4
Cc1ccc(NC(=O)COC(=O)Cc2ccsc2)c(C)c1	none
COc1cc(C(O)P(=O)(OCCC(C)C)c2ccc(N(C)C)cc2)cc(OC)c1OC (stereo unspecified)	none (no result: APP transl inh)
O=C(/C(=N/N=C/c1ccc(O)c(O)c1)c1ccccc1)c1ccccc1	Ba/F3 V617F tox 49.1 | BaF3 tox 2 inactive | JAK2V617F conf 98.8
COc1ccc(CCN2C(=O)CSC2=Nc2ccc(C)cc2C)cc1OC	none (no result: APP transl inh)
Cc1cccc(NC(=O)COC(=O)c2cccc3c2C(=O)c2ccccc2C3=O)c1C	none
COCC1CCCCN1C(=O)c1cc(COc2ccc3ncccc3c2)on1 (stereo unspecified)	none (no result: Ba/F3 V617F tox, APP transl inh, BaF3 tox)
OCCSc1nnc(Nc2ccccc2)s1	Ba/F3 V617F tox 65.2 | BaF3 tox 2 inactive | JAK2V617F conf inactive
O=C(COc1ccccc1)NCc1ccccc1	none
O=C1C=CCC(/C=C/c2ccccc2)O1 (stereo unspecified)	Ba/F3 V617F tox 46 | BaF3 tox 2 inactive | JAK2V617F conf 97
O=C(Nc1cnccn1)C1c2ccccc2Oc2ccccc21	none
COc1ccccc1-c1nnc(Sc2nc([N+](=O)[O-])nn2C)o1	Ba/F3 V617F tox 60.3 (no result: APP transl inh) | BaF3 tox 2 inactive | JAK2V617F conf 86.8
COc1c(Cl)cc(C(=O)NN)cc1Cl	Ba/F3 V617F tox 42.0, aSyn UTR inh 98.7, APP transl inh 92.2, IEC-6 tox 52.4 | BaF3 tox 2 inactive | JAK2V617F conf inactive
CC1(C)CC(=O)C(CC(=O)NC2CCCc3ccccc32)C(=O)C1 (stereo unspecified)	none
COc1ccc(-n2nnnc2S(=O)(=O)CC(=O)N2CCCCC2)cc1	Ba/F3 V617F tox 27 (no result: aSyn UTR inh) | BaF3 tox 2 inactive | JAK2V617F conf 88
O=C(Nc1nc2ccc(F)cc2s1)C1=COCCO1	none (no result: Ba/F3 V617F tox, APP transl inh, BaF3 tox, IEC-6 tox, KLF5 inhibitor)
O=C(OCn1ncc(Cl)c(Cl)c1=O)c1ccccc1Cl	Ba/F3 V617F tox 25.7, APP transl inh 86.8, IEC-6 tox 89.0 | BaF3 tox 2 inactive | JAK2V617F conf 97.8
COc1cc(C)c(NC(=S)NCCCN2CCOCC2)cc1OC	none
Cc1sc2ncnc(NCc3cccs3)c2c1C	Ba/F3 V617F tox 33.6 | BaF3 tox 2 42.6 | JAK2V617F conf 64.2
CCn1c(SCC(=O)Nc2ccccc2-c2ccccc2)nnc1-c1ccoc1C	Ba/F3 V617F tox 52.2 | BaF3 tox 2 inactive | JAK2V617F conf inactive
CS(=O)(=O)N1CCC(C(=O)Nc2cc(Cl)c(Cl)cc2Cl)CC1	none (no result: Ba/F3 V617F tox, APP transl inh, BaF3 tox)
C=CCOc1nc2c(c(=O)n(C)c(=O)n2C)n1Cc1ccc(Cl)cc1	Ba/F3 V617F tox 23.9 | BaF3 tox 2 61.5 | JAK2V617F conf 53.0
O=C(CSc1ccc2ccccc2c1)NCCc1ccc(O)c(O)c1	Ba/F3 V617F tox 51.6 | BaF3 tox 2 51.2 | JAK2V617F conf 92.7
COc1ccccc1CNC(=O)COC(=O)CSc1ccc(F)cc1	none (no result: Ba/F3 V617F tox, APP transl inh, BaF3 tox, IEC-6 tox, KLF5 inhibitor)
Cn1c(=O)c(Cc2ccccc2)c(O)c2ccccc21	none
Cc1ccc(NC(=S)N(CCN(C)C)Cc2cc3cccc(C)c3[nH]c2=O)cc1	Ba/F3 V617F tox 43.0 | BaF3 tox 2 inactive | JAK2V617F conf 39.0
Cc1ccc(N(CC(=O)NCc2ccccc2)S(=O)(=O)c2c(C)noc2C)cc1	none (no result: Ba/F3 V617F tox, APP transl inh, BaF3 tox)
Clc1ccccc1OCc1nnc(-c2ccccc2Br)o1	none
Cc1ccccc1CS(=O)(=O)c1nnc([C@H](CC(C)C)NC(=O)OC(C)(C)C)o1	Ba/F3 V617F tox 47.2 | BaF3 tox 2 inactive | JAK2V617F conf 54.8
CCCCn1c(N)c(N(CCOC)C(=O)COC(=O)c2cc(CCC)c(C)s2)c(=O)[nH]c1=O	none (no result: Ba/F3 V617F tox, APP transl inh, BaF3 tox, IEC-6 tox, KLF5 inhibitor)
Cc1cccc(N(Cc2ccccc2)C(=O)CCl)c1	Ba/F3 V617F tox 56.9 | BaF3 tox 2 inactive | JAK2V617F conf 97.9
CCCNC(=O)OCc1cccnc1Sc1ccc(C)cc1	none
Cc1csc(=O)n1CCC(=O)OCC(=O)Nc1cc([N+](=O)[O-])ccc1Cl	none (no result: Ba/F3 V617F tox, APP transl inh, BaF3 tox, IEC-6 tox, KLF5 inhibitor)
COc1ccc(-c2cc(N)n(S(=O)(=O)c3c(F)c(F)c(F)c(F)c3F)n2)cc1OC	Ba/F3 V617F tox 44.8 | BaF3 tox 2 93.2 | JAK2V617F conf 93.2
Cc1ccc(Cn2ccsc2=NC(=O)CCl)cc1	Ba/F3 V617F tox 69.1, IEC-6 tox 92.6 (no result: aSyn UTR inh) | BaF3 tox 2 inactive | JAK2V617F conf 97.5
Oc1ccc(/C=N/N2CCN(C3c4ccccc4-c4ccccc43)CC2)cc1O	Ba/F3 V617F tox 70.1 (no result: APP transl inh) | BaF3 tox 2 inactive | JAK2V617F conf 89.9
O=C(O)c1cc(C(F)(F)F)nc2c(C(F)(F)F)cccc12	none
CN(C)c1ccc(/C=N/n2cnn(Cc3ccccc3Cl)c2=S)cc1	none
O=C(COc1ccc(Br)cc1)NCCCNC(=O)c1ccncc1	none (no result: Ba/F3 V617F tox, APP transl inh, BaF3 tox)
COc1ccc(C(=O)Nc2ccccc2C(=O)Nc2cc(C)ccn2)cc1	none (no result: Ba/F3 V617F tox, APP transl inh, BaF3 tox)
